High-throughput results deposited in PubChem by National Center for Advancing Translational Sciences (NCATS).
HT1080NT lethal – qHTS for induction of synthetic lethality in tumor cells producing 2HG: qHTS for the HT-1080-NT fibrosarcoma cell line. Potency, µM (highest dose often 46.1 µM), usual class: cytotoxic. HT-1080-NT fibrosarcoma viability, CellTiter-Glo ATP luminescence, 48 h. actives 1.6% (n = 360,000). AID 686970, 2013;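 note: NT is the 2HG producing partner of a matched IDH1 knockdown line; nearly all actives have a fitted effect of over 55% in size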
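HT-1080-NT fibrosarcoma cells (2HG-overproducing), 750 cells/well in RPMI with 5% FBS, dosed after 2 h and incubated 48 h at 37C. CellTiter-Glo luminescence normalized to DMSO and no-cell wells; concentration-response curves fitted and classed.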
HT1080 IDH1KD tx – qHTS for induction of synthetic lethality in tumor cells producing 2HG: qHTS for the HT-1080-IDH1KD cell line. HT-1080 IDH1 knockdown viability, ATP luminescence, 48 h. Potency, µM (titrated, usually from 46.1 µM), hits mostly cytotoxic. actives 2% (n = 360,000). AID 686971, 2013
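Using the IDH1-knockdown HT-1080 line run in the same batch and compound series as the NT line, viability after 48 h at 37 °C was determined by CellTiter-Glo luminescence and expressed as % activity.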
DT40 TDP1 no CPT – qHTS for Inhibitors of human tyrosyl-DNA phosphodiesterase 1 (TDP1): qHTS in cells in absence of CPT; actives 15% (n = 420,000); DT40 Tdp1-/- hTDP1 cells, no CPT, ATP luminescence, 48 h; Potency, µM (doses to about 46.2 µM), most hits filed as inhibitors; note: nearly all actives have a fitted effect of over 55% in size
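Chicken DT40 Tdp1-/- cells complemented with human TDP1, screened without camptothecin (DMSO vehicle only), 400 cells/well. Compounds pin-transferred, cells incubated at 37 °C for at least 48 hr. Growth read as ATP-dependent luminescence (CellTiter-Glo, 30 min at RT).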
TDP1 cell CPT – qHTS for Inhibitors of human tyrosyl-DNA phosphodiesterase 1 (TDP1): qHTS in cells in presence of CPT | actives 12% (n = 420,000) | Potency, µM (doses to about 46.2 µM), hits mostly inhibitors | chicken DT40 Tdp1-/-;hTDP1 cells + 20 nM CPT, ATP luminescence, 48 h | AID 686979, 2013; note: nearly all actives have a fitted effect of over 55% in size
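Chicken DT40 Tdp1-/- cells complemented with human TDP1, 400 cells/well, exposed to compounds plus 20 nM camptothecin for at least 48 h at 37 C; viability read as ATP content by CellTiter-Glo luminescence.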
IL1B secr inh – qHTS for Inhibitors of Inflammasome Signaling: IL-1-beta AlphaLISA Primary Screen. THP-1 LPS/ATP IL-1B secretion, AlphaLISA, 16 h; stronger effect = lower value. activity change, % at 57.5 µM. actives 4.7% (n = 360,000). AID 743279, 2014; in the data active = activity change below about -50%; inconclusive = mostly about -30% to -49%
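THP-1 cells pretreated 1 hr with compounds (up to 57.5 uM final), then stimulated with LPS (250 ng/mL final) plus ATP (1.25 mM final); secreted IL-1B measured by AlphaLISA after 16 hr, decreased signal indicating inhibition.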
Each line names hits and unclear results; the compound was inactive in the other large screens; ! = repeats disagree. Most compounds without a hit are left out; they make up all but 19% or so of the library. Unless noted, calls come from the whole dose curve; as a rule, active = well fitted curve in the direction sought with a large enough effect; inconclusive = small, poorly fitted or top-dose-only effect, or another doubt; inactive = no such curve, though single readings can be large; an effect the other way counts as inactive or inconclusive.

O=C(N/N=C/c1c(O)ccc2ccccc12)c1ccc[n+](CCO)c1	HT1080 IDH1KD tx inconclusive, DT40 TDP1 no CPT inconclusive, TDP1 cell CPT 29µM
Cn1c(N2CCN(c3ccccn3)CC2)nc2c1c(=O)n(Cc1ccc(Cl)cc1)c(=O)n2C	DT40 TDP1 no CPT inconclusive, TDP1 cell CPT 16.4µM
Cc1ccc(C)c(NC(=O)c2cc(-c3cc(C)ccc3O)n[nH]2)c1	HT1080NT lethal 33µM, HT1080 IDH1KD tx inconclusive, DT40 TDP1 no CPT inconclusive, TDP1 cell CPT inconclusive, IL1B secr inh inconclusive
O=C(Cc1ccc(NC(=O)C2CCN(C(=O)C3CC3)CC2)cc1)Nc1cccc(C(=O)N2CCCCC2)c1	none
COc1ccc2cc(S(=O)(=O)N3CCCCCC3)ccc2c1	DT40 TDP1 no CPT inconclusive
S=C(Nc1ccccc1)Nc1ccc(Cl)cc1Cl	DT40 TDP1 no CPT inconclusive, TDP1 cell CPT 18.4µM
CN(C(=O)c1cccc(NC(=O)Cc2ccc(NC(=O)C3CCCN(C(=O)C4CCCC4)C3)cc2)c1)C1CC1 (stereo not drawn)	DT40 TDP1 no CPT inconclusive
CCN(Cc1nc(-c2cccc(C)c2)no1)C(=O)c1ccc2c(c1)OCO2	IL1B secr inh -69
CCC(C(=O)NC1CCCCC1)n1c(SCc2cccc(F)c2)nc2ccncc21 (stereo not drawn)	HT1080NT lethal inconclusive, DT40 TDP1 no CPT inconclusive, TDP1 cell CPT inconclusive
NC(=O)CC(O)c1cccc(Cl)c1 (stereo not drawn)	DT40 TDP1 no CPT inconclusive, TDP1 cell CPT inconclusive
CC1(C(=O)NCc2ccco2)Cc2c(-c3ccccc3)ccnc2O1 (stereo not drawn)	HT1080NT lethal inconclusive, HT1080 IDH1KD tx inconclusive, DT40 TDP1 no CPT 2.3µM, TDP1 cell CPT 2.6µM
CCCCN1C[C@H](CSC)[C@@H](CC(=O)Nc2ccc(Br)cc2)C1=O	DT40 TDP1 no CPT 23µM, TDP1 cell CPT inconclusive
CCOC(=O)/C=C1/SCC(=O)N1CC(=O)NC12CC3CC(CC(C3)C1)C2	DT40 TDP1 no CPT 21µM, TDP1 cell CPT inconclusive
CCC(C)c1ccccc1N1CC(C(=O)N2CCN(c3ccccc3)CC2)CC1=O (stereo not drawn)	DT40 TDP1 no CPT 23.1µM, TDP1 cell CPT 14.6µM
CCOc1ccc(S(=O)(=O)/N=C(/Nc2ccc(OC)cc2)c2ccccc2)cc1	none
O=C1/C(=C/c2cccc3ccccc23)CCCc2ccccc21	IL1B secr inh inconclusive
Nc1c(Br)cc2c(c1Br)C(O)c1ccccc1-2 (stereo not drawn)	none
CSc1nnc(C)c(/C=C/Nc2ccc(C)cc2)n1	HT1080 IDH1KD tx inconclusive, DT40 TDP1 no CPT 18.4µM
CC(C)CC1c2[nH]c3ccccc3c2CCN1CCCn1cccn1 (stereo not drawn)	DT40 TDP1 no CPT inconclusive
Cc1nc2ccccc2n(CC(=O)Nc2cc(Cl)cc(Cl)c2)c1=O	DT40 TDP1 no CPT 15µM, TDP1 cell CPT 9.2µM
O=C(NCCc1ccccc1)C1CCCN(C(=O)Nc2ccc(F)cc2)C1 (stereo not drawn)	DT40 TDP1 no CPT 6.51µM, TDP1 cell CPT 6.51µM
CCOC(=O)c1ccc(NC(=O)CSc2nc3ncc(Br)c(C)c3[nH]2)cc1	none (no result: HT1080NT lethal, HT1080 IDH1KD tx, IL1B secr inh)
CC(C)C[C@H]1CNC(=O)C(=O)N1C[C@H]1CCCN1C[C@H](CC(C)C)N1C[C@H](CC(C)C)N(CCc2ccccc2)C(=O)C1=O	DT40 TDP1 no CPT inconclusive, TDP1 cell CPT inconclusive, IL1B secr inh -74.7
COc1ccc(-n2cc(-c3ccccc3)c3c(NCCOCCO)ncnc32)cc1	DT40 TDP1 no CPT inconclusive, TDP1 cell CPT inconclusive
COc1cccc(C(=O)Nc2ccc3c(c2)CCCN3C(=O)c2cccs2)c1OC	HT1080NT lethal inconclusive, HT1080 IDH1KD tx inconclusive, DT40 TDP1 no CPT 13µM, TDP1 cell CPT 16.4µM, IL1B secr inh inconclusive
COc1ccc2[nH]c(C(=O)N/N=C/c3ccccc3OC)cc2c1	HT1080NT lethal inconclusive, HT1080 IDH1KD tx inconclusive, DT40 TDP1 no CPT 9.2µM, TDP1 cell CPT 7.3µM
Cc1ccc(S(=O)(=O)N2CCN(CCOc3cccc(C)c3)CC2)cc1	DT40 TDP1 no CPT 7.31µM
CCOc1ccc(NS(=O)(=O)c2ccc(NC(=S)NC(C)=O)cc2)cc1	DT40 TDP1 no CPT 23.1µM, TDP1 cell CPT 23.1µM
